Measured values reported in PubChem BioAssay.
Entries with a potency or affinity are not part of this list. Results filed as inconclusive are left out. Calls of active or inactive are those of the source. Unless noted, how the calls were made is not given here.

What was measured:
[1] = RMG-1 ovarian cancer cell viability loss – cherry-pick, dose response (AID 687029;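 active means signal drop whose fitted half-maximal concentration is at most twice the top valid dose, in every test run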;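 further: cells exposed to compound for 96 hours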)
[2] = IOSE-T80 viability loss, PAX8-independent line – cell-based, cherry-pick, selectivity assay for PAX8 inhibitor project, dose response (AID 687032;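 active means fitted half-maximal concentration for viability loss no higher than twice the top valid dose, in every repeat run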;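 further: cells exposed to compound for 96 h before reading; 0% = neutral control wells and -100% = 2 µM mitoxantrone kill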)
[3] = CMV-driven luciferase expression suppression in HEK293 – cell-based, luminescence, dry powder, counter-screen for Pax8 inhibitor project, dose response (AID 743020;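 active means signal-lowering compounds whose fitted half-maximal concentration is at or below twice the top tested dose in every run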;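 further: HEK293 cells stably expressing the CMV luciferase reporter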)
[4] = general cell-killing toxicity readout – plate reader, dry powder samples, cytotoxicity control for PAX8 inhibitor project, dose response (AID 743021)
[5] = OVCAR-3 cell viability loss – plate reader, dry powder samples, PAX8 inhibitor project, dose response (AID 743044); conditions: max activity: at 35 µM, stronger effect = lower value unless noted
[6] = toxicity toward immortalized ovarian surface epithelium – cell-based, plate reader, dry powder samples, cytotoxicity control for PAX8 inhibitor project, dose response (AID 743045);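 further: 0% = neutral control median and -100% = positive control median; more negative values mean more cell killing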
[7] = A2780 cell killing – plate reader, dry powder samples, cytotoxicity control, dose response (AID 743046);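 further: 0% = neutral control wells and -100% = cytotoxic reference compound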
[8] = OVCAR8 cell viability loss – plate reader, dry powder samples, PAX8 project, dose response (AID 743197)

Measured: max activity

C[C@@H]1CCCCO[C@@H](CN(C)Cc2ccc(Cl)c(Cl)c2)[C@H](C)CN([C@H](C)CO)C(=O)c2cc(NS(=O)(=O)c3ccc(Cl)cc3)ccc2O1
inactive: [1] | [2] | [3] | [4] | [5] -24.1% | [6] | [7]

Cc1ccccc1-c1ccc([C@@H]2[C@@H](CO)N3CCCCN(C(=O)NC4CCCC4)C[C@H]23)cc1
inactive: [1] | [2] | [3] | [4] | [5] -4.19% [at 16 µM, stronger effect = lower value] | [6] | [7] | [8]

C[C@@H]1CN([C@H](C)CO)C(=O)c2cc(NC(=O)Nc3ccc(F)cc3)ccc2O[C@@H](C)CCCCO[C@H]1CN(C)C(=O)C1CCCCC1
inactive: [1] | [2] | [3] | [4] | [5] 11.9% [at 16 µM, stronger effect = lower value] | [6] | [8]

C[C@@H]1CN([C@@H](C)CO)C(=O)Cc2cc(NC(=O)C3CCCCC3)ccc2O[C@H]1CN(C)Cc1ccc(Cl)c(Cl)c1
inactive: [1] | [2] | [3] | [4] | [5] -14.6% [at 8 µM, stronger effect = lower value] | [6] | [7] | [8]

C[C@@H]1CCCCO[C@@H](CN(C)C(=O)Nc2ccc(F)cc2)[C@H](C)CN([C@H](C)CO)C(=O)c2cc(NS(=O)(=O)c3ccc(Cl)cc3)ccc2O1
inactive: [1] | [2] | [3] | [4] | [5] 17.7% | [6] | [7]

O=C(C[C@H]1CC[C@H]2[C@@H](COC[C@@H](O)CN2Cc2ccc3c(c2)OCO3)O1)Nc1ccc(-c2ccccc2)cc1
inactive: [1] | [2] | [3] | [4] | [5] 60.4% [at 2.1 µM, stronger effect = lower value] | [6] | [7] | [8]

C[C@@H]1CCCCO[C@@H](CN(C)Cc2ccccc2)[C@H](C)CN([C@@H](C)CO)C(=O)c2cc(NC(=O)Nc3ccc(C(F)(F)F)cc3)ccc2O1
inactive: [1] | [2] | [3] | [4] | [6]

C[C@@H]1CN([C@@H](C)CO)C(=O)Cc2cc(NS(=O)(=O)c3ccc(Cl)cc3)ccc2O[C@H]1CN(C)Cc1ccc(Cl)c(Cl)c1
inactive: [1] | [2] | [3] | [4] | [5] 11% [at 16 µM, stronger effect = lower value] | [6] | [7] | [8]

C[C@H]1CN([C@@H](C)CO)C(=O)c2c(c3ccccc3n2C)-c2ccccc2CO[C@@H]1CN(C)Cc1cccc(C(F)(F)F)c1
inactive: [1] | [2] | [3] | [4] | [5] 14.4% [at 0.26 µM, stronger effect = lower value] | [6] | [7]

COc1ccccc1S(=O)(=O)N(C)C[C@H]1Oc2cc(C#CCC3CCCC3)ccc2S(=O)(=O)N([C@H](C)CO)C[C@H]1C
inactive: [1] | [2] | [3] | [4] | [6]

N#C[C@@H]1[C@@H](c2ccc(-c3cccc(F)c3)cc2)[C@H](CO)N1C(=O)NC1CCCC1
inactive: [1] | [2] | [3] | [4] | [5] 15.7% [at 0.26 µM, stronger effect = lower value] | [7] | [8]

C[C@@H]1CN([C@@H](C)CO)C(=O)c2cc(NC(=O)Cc3ccccc3)ccc2O[C@@H](C)CCCCO[C@@H]1CN(C)Cc1ccc(C(F)(F)F)cc1
inactive: [1] | [2] | [3] | [4] | [5] -8.58% | [6] | [7]

C[C@H]1CCCCO[C@H](CN(C)C(=O)Nc2ccc(C(F)(F)F)cc2)[C@@H](C)CN([C@@H](C)CO)C(=O)c2cc(NS(=O)(=O)c3ccccc3)ccc2O1
inactive: [1] | [2] | [3] | [4] | [5] -16.1% [at 8 µM, stronger effect = lower value] | [6] | [7]

C[C@H](O)C#Cc1cnc2c(c1)C(=O)N([C@H](C)CO)C[C@@H](C)[C@@H](CN(C)Cc1ccc(-c3ccccc3)cc1)O2
inactive: [1] | [2] | [3] | [4] | [5] 29.8% [at 2.1 µM, stronger effect = lower value] | [6] | [7] | [8]

C[C@H](CO)N1C[C@H](C)[C@H](CN(C)Cc2ccc(Cl)c(Cl)c2)OCCCC[C@H](C)Oc2ccc(NC(=O)Nc3ccc(C(F)(F)F)cc3)cc2C1=O
inactive: [1] | [2] | [3] | [4] | [5] 27.7% [at 2.1 µM, stronger effect = lower value] | [6] | [7]

C[C@H](CO)N1C[C@H](C)[C@@H](CN(C)Cc2ccc(Oc3ccccc3)cc2)Oc2ccc(NS(=O)(=O)c3ccc(Cl)cc3)cc2CC1=O
not listed: [5] | [8]
inactive: all other assays above

CCc1ccc(/C=C2\SC(=S)N(CCCC(=O)N(CCO)c3ccccc3)C2=O)cc1
not listed: [5] | [8]
inactive: all other assays above

Cc1ccc(S(=O)(=O)Nc2ccc3c(c2)C(=O)N([C@@H](C)CO)C[C@H](C)[C@@H](CN(C)Cc2ccc(C(F)(F)F)cc2)OCCCC[C@@H](C)O3)cc1
not listed: [5] | [8]
inactive: all other assays above

Cc1ccc(S(=O)(=O)N(C)C[C@H]2OCCCC[C@H](C)Oc3ccc(NS(=O)(=O)c4ccc(F)cc4)cc3C(=O)N([C@H](C)CO)C[C@@H]2C)cc1
not listed: [5] | [8]
inactive: all other assays above

C[C@@H]1CCCCO[C@H](CN(C)Cc2ccc(Cl)c(Cl)c2)[C@@H](C)CN([C@@H](C)CO)C(=O)c2cc(NC(=O)Nc3ccc(F)cc3)ccc2O1
inactive: [1] | [2] | [3] | [4] | [6]

O=C(c1cc(-c2cccs2)on1)N1CCN(C(c2ccccc2)c2ccccc2)CC1
not listed: [5] | [8]
inactive: all other assays above

C[C@@H]1CN([C@@H](C)CO)C(=O)c2cc(NC(=O)Nc3ccc(C(F)(F)F)cc3)ccc2O[C@@H](C)CCCCO[C@H]1CN(C)Cc1ccncc1
not listed: [5] | [8]
inactive: all other assays above

OC[C@@H]1[C@H](c2ccc(-c3ccc(F)cc3)cc2)[C@@H]2CN(CCC(F)(F)F)CCCCN12
not listed: [5] | [8]
inactive: all other assays above

C[C@@H]1CN([C@@H](C)CO)C(=O)Cc2cc(NS(=O)(=O)c3ccc(F)cc3)ccc2O[C@H]1CN(C)Cc1ccc(Cl)c(Cl)c1
inactive: [1] | [2] | [3] | [4] | [6]

C[C@@H]1CN([C@H](C)CO)C(=O)c2c(c3ccccc3n2C)-c2ccccc2CO[C@H]1CN(C)S(=O)(=O)c1ccc(C(F)(F)F)cc1
inactive: [1] | [2] | [3] | [4] | [6]

COc1ccc(-c2ccc3c(c2)[C@@H]2[C@@H](CCN2C(=O)C2CCCCC2)[C@H](CO)N3C)cc1
inactive: [1] | [2] | [3] | [4] | [6]

C[C@H]1CCCCO[C@@H](CN(C)Cc2ccc(C(F)(F)F)cc2)[C@@H](C)CN([C@@H](C)CO)C(=O)c2cc(NS(=O)(=O)c3ccccc3)ccc2O1
not listed: [5] | [8]
inactive: all other assays above
